Source: PubChem BioAssay (several laboratories)
MITF act: activators of MITF-driven TRPM1 promoter reporter, primary screen, cell-based, SK-MEL-5, luciferase, single point; SK-MEL-5 TRPM1-promoter luciferase, 24 h; % of positive control, neutral wells = 0; activation, % at 12.5 µM; 300,000 tested, 0.75% active;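 active means mean activation of at least 80% with every replicate also reaching 80%; inconclusive means mean reaches 80% but some replicate falls short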;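 further: 0% = neutral control wells and 100% = parthenolide positive control wells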
Wnt act: Wnt/beta-catenin pathway activators, primary screen, cell-based, plate reader, single point. 300,000 tested, 1.2% active. Wnt/beta-catenin reporter cell assay, activator. AID 743398, 2014. activation, % at 9.35 µM; in the data active means activation above about 30%, passing the limit was not always enough; inconclusive means no clear call, values can overlap the other calls;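 further: 0% = neutral control wells and 100% = positive control wells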
esBAF inh: Bmi1 luciferase reporter increase in mESCs, primary screen, esBAF inhibitor project, mouse ES cells, Bmi1 luciferase knock-in, single point. 24 h; 100% = twice the neutral-well signal. reporter increase, % at 12.5 µM. 350,000 tested, 2% active; in the data active means activation above about 40%; inconclusive means no clear call, values can overlap the other calls;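 further: 0% = median of the plate's neutral control wells and 100% = double that signal; a rise in the Bmi1 reporter signal indicates esBAF inhibition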
AF4-AF9 inh: inhibitors of AF4 peptide binding to AF9, primary screen, biochemical, AlphaScreen, biotin-AF4 peptide, FLAG-AF9, single point. 350,000 tested, 0.47% active. inhibition, % at 10 µM. Protein AF-9 (Homo sapiens), P42568. AID 651704, 2012;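 active means every replicate reaching a set inhibition limit, whatever the replicate mean, cut at about 25% in these data; inconclusive means mean inhibition reaches that limit but some replicates miss it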;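 further: 0% = plate neutral control median and 100% = total signal loss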
FGF22 binding: binders of human FGF22 protein, primary screen, FGF22 synaptogenesis inhibitor project, biophysical, thermal shift, single point. Fibroblast growth factor 22 (Homo sapiens), Q9HCT0. recombinant FGF22 thermal shift, SYPRO orange fluorescence; percent of sucrose octasulfate shift, DMSO zero. activity (Tm shift, normalised), % at 9.99 µM. 340,000 tested, 1.5% active. AID 651658, 2012;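 active means mean Tm shift, scaled 0 neutral to 100 positive control, at about 1.3% or above, every replicate too, limit read from the data; inconclusive means no clear call, values can overlap the other calls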
Target sequence (Q9HCT0 whole entry, looked up): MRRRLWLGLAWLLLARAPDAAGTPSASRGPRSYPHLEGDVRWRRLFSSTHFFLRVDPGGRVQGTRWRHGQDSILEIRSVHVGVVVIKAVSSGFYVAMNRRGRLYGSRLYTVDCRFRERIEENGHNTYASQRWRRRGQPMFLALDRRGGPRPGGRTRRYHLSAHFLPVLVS
SMARCA2 act: SMARCA2 (BRM) function activators, primary screen, cell-based, luminescence, high throughput; AID 652017, 2013; MG213 cells, MMTV-luciferase reporter, dexamethasone, overnight; 370,000 tested, 1% active; activation, % at 9.1 µM; in the data active means activation above about 7.8%;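 further: 0% = vehicle wells and 100% = reference activator wells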
SMARCA2 act conf: SMARCA2 (BRM) function activators, confirmation, cell-based, luminescence, triplicate. shares compounds with SMARCA2 act. MG213 cells, MMTV-luciferase with dexamethasone, overnight; MG213 cells expressing E1A, Rb sequestered; DMSO wells 0%, reference activator 100%. 3,500 tested, 30% active. activation, % at 9.1 µM;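 active means activation above its plate's cutoff, the mean activation of tested wells plus 3 SD, cut at about 7.9% in these data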
VP16 Luc act: GAL4-VP16 luciferase reporter activation, counter-screen for SMARCA2 (BRM) activator project, cell-based, pG5luc, luminescence, high throughput | shares compounds with SMARCA2 act | HEK293 GAL4-VP16 pG5luc reporter; scaled: DMSO wells 0%, SAHA wells 100% | activation, % at 9.1 µM | 3,500 tested, 41% active | AID 686939, 2013;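 active means activation above the solvent-only control well mean plus 3 SD, averaged across control plates, cut at about 5.2% in these data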
Numbers without * were called inactive; ? = inconclusive; . = not tested or not shown. A selection: hits, their analogues and other compounds. The true share with any hit is near 4.3%.

SMILES | MITF act | Wnt act | esBAF inh | AF4-AF9 inh | FGF22 binding | SMARCA2 act | SMARCA2 act conf | VP16 Luc act
O=C(NCCN1C(=O)S/C(=C\c2ccc(Cl)cc2Cl)C1=O)C1=COCCO1 | 29 | 9 | 13 | 0 | -1 | 8.1* | 4 | 0
Cc1ccc2c(c1)=N/C(=N\c1[nH]c(O)c3ccccc13)N=2 | . | 5 | -84 | 0 | 1 | 3 | . | .
Nc1ccc(-c2nc3ccc(N)cc3s2)cc1 | 3 | 26 | -70 | 9 | 0 | 1 | . | .
CC(C)c1ccc(/C=N/NC(=O)c2c(Cl)cnn2C)cc1 | 93* | . | . | . | . | 11* | 15* | 4
C[C@H](CO)N1C[C@H](C)[C@@H](CN(C)Cc2ccc(C(=O)Nc3ccccc3N)cc2)Oc2c(NS(=O)(=O)c3cn(C)cn3)cccc2C1=O | . | . | . | 4 | 0 | . | . | .
CCC(=O)N1CC[C@H]2[C@@H]1c1cc(-c3ccc(OC)cc3)ccc1N(C)[C@H]2CO | . | . | 4 | -1 | 0 | . | . | .
Cc1ccc2c(Cl)c(C(=O)NC3CC3)sc2c1 | 47 | 23 | . | -2 | 0 | 2 | . | .
CC(C)C[C@@H](C(=O)NC1CC1)N1C(=O)N2CCc3c([nH]c4ccccc34)[C@@]2(C)C1=O | -6 | 0 | 1 | 7 | 0 | -4 | . | .
Cc1ccc(C(=O)NCCn2ccc3ccccc32)cc1[N+](=O)[O-] | 16 | 0 | . | 4 | 0 | -1 | . | .
C/C=C/c1cnc2c(c1)C(=O)N([C@@H](C)CO)C[C@@H](C)[C@H](CN(C)S(=O)(=O)c1ccc(OC)cc1)O2 | . | . | 1 | -1 | 0 | . | . | .
C[C@H](CO)N1C[C@H](C)[C@H](CN(C)S(=O)(=O)c2ccc(Cl)cc2)Oc2c(NS(=O)(=O)c3ccccc3)cccc2C1=O | . | . | -3 | . | 0 | . | . | .
C=C(C)C(=O)Oc1ccc(N=Nc2ccc(C)cc2)ccc1=O | . | -4 | -41 | 28* | 0 | 19* | -1 | 9.1*
Cc1ccc(Nc2nc(N)nc(CN3CCN(C(=O)c4ccco4)CC3)n2)cc1Cl | -2 | -1 | . | . | . | 8.5* | 1 | 1
O=C(Nc1cccc(C(=O)Nc2ccc(Cl)cn2)c1)c1ccccc1 | 22 | 2 | 34 | -2 | 0 | 1 | . | .
O=C(COC(=O)Cc1ccc(S(=O)(=O)N2CCOCC2)s1)Nc1ccc([N+](=O)[O-])cc1 | 9 | -4 | -2 | -1 | 0 | 3 | . | .
CC(C)C1N=C2c3ccccc3N=C(SCC(=O)NCCc3ccc(S(N)(=O)=O)cc3)N2C1=O (stereo not drawn) | . | 3 | 1 | . | . | 9.4* | -2 | -1
O=C1CSc2ccc(C(=O)NCCC3=CCCCC3)cc2N1 | 30 | 19 | 50* | . | . | 9.8* | 1 | 6.8*
CCn1nc(C)c(CNC(=O)Nc2ccc3c(c2)OCO3)c1C | 47 | 17 | 37 | 0 | 0 | 9.3* | 1 | 3
Cc1ccc(C(=O)CC(C(=O)O)n2ccc(C)n2)cc1 (stereo not drawn) | 2 | -5 | 2 | . | . | 8.2* | -1 | 0
COc1ccccc1C(=O)Nc1nsc(-c2ccccc2)n1 | ? | ? | 46* | -5 | 0 | 8.8* | 13* | 15*
Cc1cc(C)c(Nc2ncccc2C(=O)O)c(C)c1 | 8 | 3 | . | -1 | 0 | 2 | . | .
CC(C)C[C@H]1CN([C@@H](Cc2ccc(O)cc2)CN2CCCC2CN2C(=S)NC[C@@H]2Cc2ccccc2)C(=S)N1CC1CCCCC1 (stereo partly drawn) | . | -4 | . | 1 | 0 | 8.0* | -3 | -1
CN(C)c1ccc(NC(=O)c2ccc([N+](=O)[O-])cc2Cl)cc1 | 30 | 10 | . | 0 | 0 | 9.7* | 7.9* | 12*
O=C1Nc2ccccc2C1(c1ccccc1)c1ccccc1 | . | . | 5 | . | . | 11* | 3 | -2
CCC(=O)N[C@@H]1CC[C@H](CC(=O)NCCN2CCCCC2)O[C@H]1CO | . | . | -3 | -3 | 0 | . | . | .
SMILES | MITF act | Wnt act | esBAF inh | AF4-AF9 inh | FGF22 binding | SMARCA2 act | SMARCA2 act conf | VP16 Luc act
COc1ccccc1C(=O)Nc1ccc2c(c1)OCCO2 | 37 | . | 59* | . | . | 8.1* | 7 | 11*
CCC(=O)Nc1cc(Cl)ccc1C(=O)O | 0 | -2 | 0 | . | . | 9.4* | -3 | 2
CCN(C(=O)COC(=O)c1c(-c2ccccc2)noc1C)C1CCS(=O)(=O)C1 (stereo not drawn) | -6 | . | -2 | . | . | 8.6* | -3 | 1
Cc1ccc(O)c(NC(=S)NC(=O)/C=C/c2ccccc2)c1 | -3 | 2 | -5 | -4 | 0 | 0 | . | .
COc1ccc(OC)c(CCNC(=O)Cn2cccc2C(=O)c2ccccc2)c1 | -9 | -2 | 2 | 3 | 0 | -1 | . | .
O=C(c1cc2c(c(-c3cccc(-c4ccncc4)c3)n1)[C@@H](CCO)N(C(=O)c1ccc3c(c1)OCO3)C2)N1CCOCC1 | . | -3 | . | 1 | 0 | 8.1* | 9.2* | 0
C[C@H](NC(=O)C[C@@H]1CC[C@H]2[C@@H](COC[C@@H](O)CN2C(=O)Nc2cc(Cl)cc(Cl)c2)O1)c1ccccc1 | . | . | -2 | 0 | 0 | . | . | .
CC(C)Sc1nc2sc(-c3ccccc3)cc2c(=O)n1N | 11 | . | 0 | . | . | 0 | . | .
O=C(NC(=S)Nc1cccnc1Cl)c1ccc(Cl)cc1 | 34 | 36* | ? | -1 | -1 | 9.9* | 3 | 8.9*
O=c1c2ccccc2sc2c(CO)ccc(NCCN3CCCCC3)c12 | -16 | 0 | . | 19 | 0 | 8.6* | 29* | -1
O=C(Nc1ccccc1Cl)c1cc(C2CCCCN2S(=O)(=O)c2ccccc2)on1 (stereo not drawn) | . | 0 | -7 | 0 | 1 | -3 | . | .
O=C(Cc1cccs1)Nc1ccc(-c2nc3ccccc3[nH]2)cc1 | 34 | . | . | . | . | 8.8* | 7 | 13*
NCCCCCCNC(=O)[C@H]1C[C@H]2C(=O)N[C@@H](Cc3ccccc3)C(=O)N2[C@H]1c1cccc(OCCO)c1 | . | . | . | -3 | 0 | . | . | .
